Potency, max response and outcome data for 28 molecules are collected here from PubChem BioAssay (NCATS).

Structures are written as SMILES. Several values for one entry are separate records, joined by “and”; a condition that tells them apart may be missing. Identical values can stand only once. Values without a mark were called inactive. Inconclusive results are not listed. A call without a number means that no potency is given here. Activity calls are given as the source filed them. Unless noted, the call rests on the fitted dose curve; in most records, active means well fitted inhibition curve with a large enough effect; inconclusive means small, poorly fitted or top-dose-only effect; inactive means flat fitted curve, though single readings scatter.

Nuclear receptor subfamily 1 group I member 2 (Rattus norvegicus), sequence (Q9R1A7 whole entry, looked up): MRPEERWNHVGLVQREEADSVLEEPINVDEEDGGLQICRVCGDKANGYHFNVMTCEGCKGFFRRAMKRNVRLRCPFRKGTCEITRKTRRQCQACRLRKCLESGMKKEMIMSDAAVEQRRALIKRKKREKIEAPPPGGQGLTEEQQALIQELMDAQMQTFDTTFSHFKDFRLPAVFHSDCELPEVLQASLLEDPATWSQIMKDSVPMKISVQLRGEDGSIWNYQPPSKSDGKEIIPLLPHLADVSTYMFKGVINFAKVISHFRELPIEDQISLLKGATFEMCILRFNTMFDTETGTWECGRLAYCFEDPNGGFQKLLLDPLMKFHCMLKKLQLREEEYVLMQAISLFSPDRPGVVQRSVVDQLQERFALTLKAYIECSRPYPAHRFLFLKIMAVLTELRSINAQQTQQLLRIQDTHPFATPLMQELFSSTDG

The test system of one experiment is astro (control astrocytes). Nature of the experiment: Drug repurposing screens with cells derived from glioblastoma tumor samples (AID 1345199). Further: nearly all actives have a fitted effect of over 40% in size. The following applies: viability, ATP luminescence, 48 h; series mostly up to 45.9 µM. Summed up: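 Primary testing used CD133+ neurospheres from four GBM patients, seven concentrations, 48 h exposure and ATP-based viability; confirmation added three slower-growing patient lines.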
Consider `O=P(O)(O)OP(=O)(O)OP(=O)(O)O`, for which the Potency entry was “inactive”.

`O=C(O)CCCC/C=C(\c1ccccc1)c1cccnc1`: the Potency result is “inactive”.

Regarding `Cc1cccc(C)c1NC(=O)NC1=CCCN1C`, the Potency result was “inactive”.

On to `CC(C)CN(C[C@@H](OP(=O)(O)O)[C@H](Cc1ccccc1)NC(=O)O[C@H]1CCOC1)S(=O)(=O)c1ccc(N)cc1`, for which the Potency entry was “inactive”.

As for `O=C(O)c1ccc(OCCn2ccnc2)cc1`, the Potency result was “inactive”.

For the molecule `CNC(=O)OCc1cccc(COC(=O)NC)n1`, the Potency result was “inactive”.

`CCC(Cc1c(I)cc(I)c(O)c1I)C(=O)O` (configuration not stated): the Potency result is “inactive”.

In the case of `CCCCCCCCCCCCCCCCCC(=O)OCC(C)O` (configuration not stated), the Potency entry is “inactive”.

Take `FC(F)(F)C(F)(F)C(F)(F)C(F)(F)C(F)(F)C(F)(F)F`: the Potency result is “inactive”.

Consider `C[C@@H]1C[C@H]2[C@@H]3C[C@H](F)C4=CC(=O)C=C[C@]4(C)[C@@]3(Cl)[C@@H](O)C[C@]2(C)[C@H]1C(=O)COC(=O)C(C)(C)C`, for which the Potency entry is “inactive”.

Turning to `OCl`, the Potency result was “inactive”.

Take `S=C1SCN(Cc2ccccc2)CN1Cc1ccccc1`: the Potency result was “inactive”.

For `CC[C@H]1OC(=O)[C@H](C)[C@@H](O[C@H]2C[C@@](C)(OC)[C@@H](O)[C@H](C)O2)C(C)[C@@H](O[C@@H]2O[C@H](C)C[C@H](N(C)C)[C@@H]2O)[C@](C)(OC)C[C@@H](C)C(=O)[C@H](C)[C@@H](O)[C@]1(C)O` (some centres not stated), the Potency entry was “inactive”.

For `NC(N)=O`, the Potency entry was “inactive”.

Consider `NC(=O)OCC(O)COc1ccc(Cl)cc1` (configuration not stated), for which the Potency entry was “inactive”.

`N=C(N)c1ccc(/C=C/c2ccc(C(=N)N)cc2O)cc1`: the Potency result was “inactive”.

As to `CC(C)Cc1ccc([C@@H](C)C(=O)NS(C)(=O)=O)cc1`, the Potency result is “inactive”.

As for `CC(C)(COP(=O)(O)OP(=O)(O)OC[C@H]1O[C@@H](n2cnc3c(N)ncnc32)[C@H](O)[C@@H]1OP(=O)(O)O)C(O)C(=O)NCCC(=O)NCCS` (some centres not stated), the Potency result is “inactive”.

As to `CO/N=C(\C(=O)N[C@@H]1C(=O)N2C(C(=O)O)=C(CSC(=O)c3ccco3)CS[C@H]12)c1csc(N)n1`, the Potency entry was “inactive”.

On to `O=C(O)C1=C(CSc2nnnn2CS(=O)(=O)O)CS[C@@H]2[C@H](NC(=O)[C@H](O)c3ccccc3)C(=O)N12`, for which the Potency result is “inactive”.

Consider `O=[N+]([O-])O[C@@H]1CO[C@H]2[C@@H]1OC[C@@H]2O`, for which the Potency entry is “inactive”.

The next experiment concerns the target Nuclear receptor subfamily 1 group I member 2 (Rattus norvegicus) (UniProt Q9R1A7). Nature of the experiment: qHTS assay for small molecule activators of the rat pregnane X receptor (rPXR) signaling pathway (AID 651751; call rule not given here). The conditions noted are these: rPXR reporter cells, luciferase (One-Glo), 24 h. (In qHTS, concentration-response curves come from the screen itself.)
Turning to `Cc1ccc(S(=O)(=O)NCl)cc1`, the max response was -0.198%.

In the case of `CC(C)CCCCCCc1ccc(O)cc1`, the max response was -1.23%.

With `OCc1ccccc1`, the max response was 22.6%.

Consider `NCCN`, for which the max response is 4.88%.

As to `OCl`, the max response was -4.49%.

Take `C[C@H](CCC(=O)O)[C@H]1CC[C@H]2[C@@H]3[C@H](O)C[C@@H]4C[C@H](O)CC[C@]4(C)[C@H]3C[C@H](O)[C@]12C`: the max response is -1%.

As for `NC(N)=O`, the max response is 3.1%.

In the case of `COC(=O)c1ccccc1O`, the max response is -2.2% and 1.51%.

With `CCCCC`, the max response is -1.73%.

Tested on in another experiment: not listed separately
Nature of the experiment: qHTS assay for small molecule activators of the human pregnane X receptor (PXR) signaling pathway (AID 720659; call rule not given here). The conditions noted are these: DPX-2 HepG2 CYP3A4-luciferase, 24 h; series mostly up to 92.3 µM.
For the molecule `Cc1ccc(S(=O)(=O)NCl)cc1`, the molecule was called inactive.

Turning to `OCc1ccccc1`, the molecule was called inactive.

Turning to `NCCN`, the result was inactive.

Turning to `OCl`, the call was inactive.

Regarding `C[C@H](CCC(=O)O)[C@H]1CC[C@H]2[C@@H]3[C@H](O)C[C@@H]4C[C@H](O)CC[C@]4(C)[C@H]3C[C@H](O)[C@]12C`, the result was inactive.

For the molecule `NC(N)=O`, the result was inactive.

For the molecule `CCCCC`, the molecule was classed as inactive.
